# Measurements published in PubChem BioAssay.
# Active and inactive are the calls of the source. Cut-off read from the data, not from the text of the source, unless noted: active = inhibition above about 80%; inactive = the rest.
# Experiments:
# [1] = growth inhibition, single agent or in combination, cell-based, chromothripsis tumors, cisplatin or BGB combos (AID 1671449); details: LFS_MB_P medulloblastoma cells;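 note: cells exposed for 96 hours; 0% = vehicle DMSO and 100% = killing by high DMSO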
# [2] = growth inhibition, single agent and combos, cell-based, chromothripsis tumors, cisplatin or BGB combos (AID 1671450); details: HDN33 neuroblastoma cells, stronger effect = higher value;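 note: cells exposed to compound for four days; 0% = vehicle DMSO and 100% = cell killing by high DMSO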
# [3] = growth inhibition, single agents and combos, ICB984, cell-based, cisplatin or BGB combos, synergistic combos for chromothripsis tumors (AID 1671451; call rule not given here;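 note: cells exposed for 96 hours before readout; 0% = vehicle DMSO and 100% = killing by high DMSO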); details: ICB984 medulloblastoma cells, drug combinations, stronger effect = higher value
# [4] = growth inhibition, single agents and combos, LFS_MB_1R, cell-based, cisplatin or BGB combos, synergistic combos for chromothripsis tumors (AID 1671452); details: LFS_MB_1R medulloblastoma cells, stronger effect = higher value;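 note: cells exposed for 96 hours before readout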
# [5] = growth inhibition, single agents and combos, HTB85, cell-based, BGB or cisplatin IC20 combos, synergistic combos for chromothripsis tumors (AID 1671453); details: HTB85 osteosarcoma cells, drug combinations, stronger effect = higher value;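 note: cells exposed for 96 hours before readout; 0% = vehicle DMSO and 100% = high DMSO killing control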
# [6] = growth inhibition, single agents and combos, CRL2098, cell-based, BGB or cisplatin IC20 combos, synergistic combos for chromothripsis tumors (AID 1671454); details: CRL2098 osteosarcoma cells, drug combinations, stronger effect = higher value;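 note: cells exposed for 96 h before readout; 0% = vehicle DMSO and 100% = killing by high DMSO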
# [7] = growth inhibition, single agents and combos, HD-MB03, cell-based, BGB or cisplatin IC20 combos, synergistic combos for chromothripsis tumors (AID 1671455; in the data active = inhibition above about 83%;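 note: 0% = vehicle DMSO and 100% = high DMSO as cytotoxic control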); details: HD-MB03 medulloblastoma cells, stronger effect = higher value
# [8] = growth inhibition, single agents and combos, UWB1.289, cell-based, BGB or cisplatin combos, synergistic combos for chromothripsis tumors (AID 1671456); details: UWB1.289 ovarian carcinoma cells, stronger effect = higher value;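 note: cells exposed to compound for four days; 0% = vehicle DMSO and 100% = killing by high DMSO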
# [9] = growth inhibition, single agents and combos, LFS_MB_2R, cell-based, cisplatin combos, synergistic combos for chromothripsis tumors (AID 1671457); details: LFS_MB_2R medulloblastoma cells, stronger effect = higher value;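 note: cells exposed to compound for four days before readout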
# [10] = growth inhibition, MDA-MB-436, cell-based, BGB or cisplatin combos, synergistic combos for chromothripsis tumors (AID 1671458; call rule not given here;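 note: cells exposed for 96 hours; 0% = vehicle DMSO and 100% = killing by high DMSO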); details: MDA-MB-436 breast carcinoma growth inhibition, drug combinations, stronger effect = higher value
# [11] = UWB1.289_BRCA1 ovarian cancer growth, cell-based, BGB or cisplatin combinations (AID 1671459); details: UWB1.289 BRCA1 ovarian carcinoma, drug combinations, stronger effect = higher value
# [12] = drug combination toxicity in non-malignant astrocytes – cell-based, BGB or cisplatin IC20 combos, cytotoxicity control for chromothriptic childhood tumor combination screen (AID 1671460); details: Human astrocytes, viability inhibition, drug combinations, at 0.5 µM, stronger effect = higher value;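 note: cells exposed to compounds for 96 hours before viability readout; 0% = vehicle and 100% = killing control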
# [13] = BT084 cell growth, single and combined drugs, ICGC_MB145, cisplatin and BGB IC40 combos (AID 1671461); details: BT084 medulloblastoma cells, drug combinations, stronger effect = higher value;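 note: cells exposed to drugs for 96 hours; 0% = vehicle DMSO and 100% = high DMSO full killing control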
# [14] = RCMB18 cell growth, single agent and combined, cisplatin and BGB IC40 combos (AID 1671462); details: RCMB18 medulloblastoma cells, stronger effect = higher value;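 note: cells exposed to compound for four days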
# [15] = CRL1545 cell growth, single agent and combined, cisplatin and BGB IC20 combos (AID 1671464); details: CRL1545 osteosarcoma cells, stronger effect = higher value;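 note: cells exposed to compound for 96 hours before readout; 0% = vehicle DMSO and 100% = high DMSO killing control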
# [16] = measured here: combination with BGB IC40, at 0.05 µM
# [17] = measured here: with BGB IC20 combination, at 0.5 µM
# [18] = measured here: with cisplatin IC20 combination, at 0.5 µM
# [19] = measured here: combination with cisplatin, at 0.5 µM
# [20] = measured here: combination with cisplatin, at 5 µM
smiles,measurement,setting,value
NC(=O)c1cccc2[nH]c(-c3ccc(C4CCCN4)cc3F)nc12 (stereo not drawn),inhibition,"[1]; at 0.5 µM, stronger effect = higher value",19.3% (inactive)
same,inhibition,"[1]; measured here: combination with BGB IC20, at 0.005 µM",7.36%
same,inhibition,"[1]; measured here: combination with BGB IC40, at 0.005 µM",-24.3%
same,inhibition,[1]; [16],1.68%
same,inhibition,"[1]; measured here: combination with cisplatin, at 0.5 µM, stronger effect = higher value",52.8%
same,inhibition,"[1]; measured here: combination with cisplatin, at 5 µM, stronger effect = higher value",58.1%
same,inhibition,"[2]; BGB combo, at 5 µM",54.3%
same,inhibition,[2]; at 0.5 µM,15.5% (inactive)
same,inhibition,"[2]; cisplatin combo, at 5 µM",60.1%
same,inhibition,[2]; [17],22.6%
same,inhibition,[2]; [18],10.8%
same,inhibition,"[2]; single agent, at 5 µM",54.9%
same,inhibition,"[3]; BGB IC20 combo, at 0.005 µM",3.69%
same,inhibition,"[3]; BGB IC40 combo, at 0.005 µM",-38.8%
same,inhibition,"[3]; BGB IC40 combo, at 0.05 µM",41.6%
same,inhibition,[3]; at 0.5 µM,-20.7% (inactive)
same,inhibition,"[3]; cisplatin combo, at 0.05 µM",39.3%
same,inhibition,"[3]; cisplatin combo, at 0.5 µM",-35.8%
same,inhibition,"[3]; cisplatin combo, at 5 µM",-28.7%
same,inhibition,"[3]; measured here: 5 uM single agent, at 5 µM",-6.58%
same,inhibition,[4]; at 0.5 µM,-15.8% (inactive)
same,inhibition,[4]; [16],-15.1%
same,inhibition,[4]; [19],-24.3%
same,inhibition,[4]; [20],48.8%
same,inhibition,[5]; at 0.5 µM,6.65% (inactive)
same,inhibition,"[5]; measured here: with BGB IC20, at 0.5 µM",0.81%
same,inhibition,"[5]; measured here: with BGB IC20, at 5 µM",37.8%
same,inhibition,"[5]; measured here: with cisplatin IC20, at 0.5 µM",2.33%
same,inhibition,"[5]; measured here: with cisplatin IC20, at 5 µM",51.1%
same,inhibition,"[5]; single agent, at 5 µM",52.6%
same,inhibition,[6]; at 0.5 µM,-18.9% (inactive)
same,inhibition,"[6]; measured here: combination with BGB at IC20, at 0.5 µM",-1.16%
same,inhibition,"[6]; measured here: combination with cisplatin at IC20, at 0.5 µM",-8.89%
same,inhibition,[7]; at 0.5 µM,7.06% (inactive)
same,inhibition,"[7]; measured here: combo with BGB at IC20, at 0.5 µM",1.45%
same,inhibition,"[7]; measured here: combo with cisplatin at IC20, at 0.5 µM",11.4%
same,inhibition,[8]; at 0.5 µM,9.31% (inactive)
same,inhibition,"[8]; measured here: inhibition with BGB combination, at 0.05 µM",-4.89%
same,inhibition,"[8]; measured here: inhibition with cisplatin combination, at 0.05 µM",-21.6%
same,inhibition,[9]; at 0.5 µM,-11.1% (inactive)
same,inhibition,[9]; [19],-12.4%
same,inhibition,[9]; [20],48.1%
same,inhibition,[10]; at 0.5 µM,12.2% (inactive)
same,inhibition,"[10]; measured here: BGB combination, at 0.5 µM",-1.6%
same,inhibition,"[10]; measured here: BGB combination, at 5 µM",34.2%
same,inhibition,"[10]; measured here: cisplatin combination, at 0.5 µM",12.5%
same,inhibition,"[10]; measured here: cisplatin combination, at 5 µM",56.6%
same,inhibition,"[11]; BGB combination, concentration series, at 5 µM",55.7%
same,inhibition,[11]; at 0.5 µM,12.5% (inactive)
same,inhibition,"[11]; cisplatin combination, concentration series, at 5 µM",69.9%
same,inhibition,[12],18.3% (inactive)
same,inhibition,[12]; measured here: combo with BGB IC20,32.5%
same,inhibition,[12]; measured here: combo with cisplatin IC20,12%
same,inhibition,[13]; at 0.5 µM,-17.4% (inactive)
same,inhibition,"[13]; cisplatin combination, at 0.5 µM",-7.13%
same,inhibition,"[13]; cisplatin combination, at 5 µM",41.8%
same,inhibition,"[13]; measured here: BGB IC40 combination 0.05 uM, at 0.05 µM",14.7%
same,inhibition,"[13]; single agent, at 5 µM",45%
same,inhibition,[14]; at 0.5 µM,-17.5% (inactive)
same,inhibition,"[14]; cisplatin combo, at 5 µM",55.7%
same,inhibition,"[14]; measured here: BGB IC40 combination, at 0.05 µM",-5.7%
same,inhibition,[14]; [19],-29.9%
same,inhibition,"[14]; single agent, at 5 µM",39.2%
same,inhibition,[15]; at 0.5 µM,-0.89% (inactive)
same,inhibition,[15]; [17],-14.3%
same,inhibition,[15]; [18],5.82%
same,inhibition,"[15]; single agent, at 0.05 µM",27.4%
same,inhibition,"[15]; single agent, at 5 µM",63.4%
